CYP2C19 inh – blockers of cytochrome P450 2C19 activity – biochemical, luminescence, ADME assay, primary screen; CYP2C19 Supersomes, luciferin-H EGE luminescence, 30 min; inhibition, % at 5 µM; 21% of 96,000 active; AID 778, 2007;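 active = CYP2C19 inhibition above a set limit at 5 µM in the primary screen, cut at about 50% in these data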;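 also: plate controls were negative control wells for no effect and 2.5 mM tranylcypromine positive control for full effect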
Measles CPE – compounds protecting cells from measles virus cytopathic effect, primary screen, measles RdRp inhibitor project, single point, MLSMR library, absorbance; Measles virus-infected cells, CPE protection; protection (pct of control), % at 4 µM; 1.5% of 140,000 active; in the data active = protection mostly above about 24%, no sharp cut-off; inactive = mostly below about 26%
CYP2C19 act – human CYP2C19 activators, primary screen, biochemical, luminescence; Cytochrome P450 2C19 (Homo sapiens), P33261; recombinant CYP2C19, luciferin-H EGE luminescence; hits give high values; 0 = fully inhibited enzyme, 1 = untreated enzyme; activation factor at 5 µM; 96,000 tested, under 10 active;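 active = activation factor of at least 2 at 5 µM in the primary screen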;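 also: 0 = wells with 2.5 mM tranylcypromine and 1 = vehicle-only wells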
CYP2C9 act – human CYP2C9 activators, primary screen, biochemical, luminescence. 1.4% of 96,000 active. AID 1024, 2008. Cytochrome P450 2C9 (Homo sapiens), P11712. activation factor at 5 µM. recombinant CYP2C9, luciferin-H conversion; hits give high values; factor 1 = untreated enzyme, 0 = blocked;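 active = activation factor of 2 or more for CYP2C9 at a 5 µM dose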;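 also: 0 = sulfaphenazole-blocked wells and 1 = vehicle-only wells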
Target sequence (P11712 whole entry, looked up): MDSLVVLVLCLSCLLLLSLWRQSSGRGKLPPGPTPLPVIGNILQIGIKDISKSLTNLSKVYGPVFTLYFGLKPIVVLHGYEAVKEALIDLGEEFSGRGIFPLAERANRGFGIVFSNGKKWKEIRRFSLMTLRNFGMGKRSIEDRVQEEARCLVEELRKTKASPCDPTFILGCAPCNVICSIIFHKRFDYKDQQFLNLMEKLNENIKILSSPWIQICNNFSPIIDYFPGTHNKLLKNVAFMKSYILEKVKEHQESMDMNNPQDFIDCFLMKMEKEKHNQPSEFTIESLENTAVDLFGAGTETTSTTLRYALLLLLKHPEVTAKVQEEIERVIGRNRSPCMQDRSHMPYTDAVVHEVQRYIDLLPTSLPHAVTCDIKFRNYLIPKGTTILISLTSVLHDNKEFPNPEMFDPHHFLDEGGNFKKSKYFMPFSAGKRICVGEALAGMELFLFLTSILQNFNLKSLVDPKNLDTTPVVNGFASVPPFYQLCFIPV
CYP2C9 inhib – blockers of cytochrome P450 2C9 activity – biochemical, luminescence, ADME assay, primary screen; 20% of 96,000 active; P11712; CYP2C9 Supersomes, luciferin-H conversion; inhibition, % at 5 µM;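 active = blocking of liver enzyme CYP2C9 beyond about 50% at 5 µM, limit read from the data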
* = called active by the depositor; / = no result given. Sampled rows, rich in hits. Any-hit rate of the full collection: about 22%.

SMILES | CYP2C19 inh | Measles CPE | CYP2C19 act | CYP2C9 act | CYP2C9 inhib
Cc1ccc(S(=O)(=O)Nc2ccc(-c3nc4cc(NS(=O)(=O)c5ccc(C)cc5)ccc4o3)cc2)cc1 | 81* | 7 | 0.2 | 0 | 97*
COC(=O)CSc1nnc(CNc2ccc(Cl)cc2)n1Cc1ccccc1 | 97* | 7 | 0 | 0.1 | 92*
COc1cccc(-c2nc(NCCN3CCOCC3)c3ccccc3n2)c1O | 32 | 5 | 0.7 | 0.4 | 56*
CCOc1ccc(C2N(c3ccc(F)cc3)C(=O)C3CCCN32)cc1OC (stereo unspecified) | 66* | 9 | 0.3 | 0.6 | 40
Cc1ccc(Nc2ncnc3c2oc2ccccc23)cc1 | 53* | 22 | 0.5 | 0.7 | 32
Cc1cc(=O)oc2cc(OCC(=O)N3CC(C)OC(C)C3)ccc12 (stereo unspecified) | 73* | 16 | 0.3 | 0.8 | 19
C#C[C@]1(O)CC[C@H]2[C@@H]3CCC4=C(CCC(=O)C4)[C@H]3CC[C@@]21C | / | 22 | / | / | /
O=[N+]([O-])c1cc2c(cc1/C=N\NS(=O)(=O)c1ccccc1)OCO2 | 46 | 2 | 0.5 | 0.2 | 82*
CCCNC(=O)/C=C/c1ccc(C(C)C)cc1 | / | 15 | / | / | /
COC(=O)CSc1nnc(-c2ccco2)n1Cc1ccco1 | 0 | 14 | 1 | 1.1 | -6
COc1ccc(-n2nc(C(=O)O)c3ccccc3c2=O)c(OC)c1 | -3 | 4 | 1 | 1.1 | -7
COc1ccc(CN(C(=O)CSc2nnc(-c3ccc(F)cc3)o2)c2ccc(F)cc2)cc1 | 54* | 15 | 0.5 | 0.3 | 68*
O=C(c1scc2c1CCCC2)N1CCCCC1 | 8 | 36* | 0.9 | 1.2 | -23
CCOC(=O)c1ccc(NC(=O)CSc2nnc(C3CC3)n2CC)cc1 | / | 8 | / | / | /
Cc1noc(C)c1CSc1nc2ccccc2n1C | 89* | 2 | 0.1 | 0.4 | 62*
Cc1ccc(NC(=O)Nc2ccccc2C(=O)NCc2ccccc2)cc1 | 3 | 6 | 1 | 0.9 | 14
C=CCn1c(SCCCc2ccccc2)nc2c1c(=O)[nH]c(=O)n2C | 76* | 8 | 0.2 | 0.4 | 63*
O=C(O)C1CCCCC1C(=O)NCCc1ccncc1 (stereo unspecified) | 46 | 31 | 0.5 | 0.3 | 67*
COc1ccc(C2C(C#N)=C(C)NC3=C2C(=O)c2ccccc23)cc1 (stereo unspecified) | 11 | 9 | 0.9 | 0.9 | 13
Cc1nn2c(-c3ccco3)nnc2c2ccccc12 | -4 | 1 | 1 | 1.2 | -24
Cc1c(C)n(C)c2ccc([N+](=O)[O-])cc12 | 26 | 11 | 0.7 | 0.9 | 7
CC(C)OCCCNC(=O)CN1CCN(Cc2ccccc2Cl)C1=O | 9 | 6 | 0.9 | 0.5 | 52*
COc1ccc(-n2c(C)cc(C(=O)Cn3c(NCCO)nc4ccccc43)c2C)cc1 | 65* | 4 | 0.4 | 0.4 | 63*
CCOC(=O)c1cc2sc(C)cc2n1CC(=O)NCc1ccc(F)cc1 | 72* | 19 | 0.3 | 0.9 | 14
O=C(CCN1C(=O)CSC1=O)Nc1ccc(Br)cc1 | / | 4 | / | / | /
SMILES | CYP2C19 inh | Measles CPE | CYP2C19 act | CYP2C9 act | CYP2C9 inhib
C=CCn1c(SCC(=O)Nc2cccc(C)c2)nnc1-c1cnccn1 | 96* | 8 | 0 | 0.5 | 53*
CC1CCCC(NC(=O)COC(=O)c2c[nH]c(=O)[nH]c2=O)C1C (stereo unspecified) | -5 | 7 | 1.1 | 1.3 | -31
CC1CCCN(c2nc3c(c(=O)n(C)c(=O)n3C)n2CCSc2nc3ccccc3o2)C1 (stereo unspecified) | 36 | 12 | 0.6 | 0.5 | 51*
CC(c1cccs1)N(Cc1ccco1)C(=O)Nc1ccc(Cl)c(Cl)c1 (stereo unspecified) | 78* | 16 | 0.2 | 0 | 97*
CCCS(=O)(=O)N1CCN(C(=O)c2cc(OC)cc(OC)c2)CC1 | 71* | 5 | 0.3 | 0.9 | 11
COc1ccc(S(=O)(=O)O/N=C2\CCSc3ccc(C)cc32)cc1 | 56* | 17 | 0.4 | 0.8 | 15
CC(=O)Nc1nc2ccccc2n1CCOc1ccccc1Cl | 60* | 6 | 0.4 | 0.9 | 13
O=C(Nc1ccc(Cn2cccn2)cc1)c1ccc(COc2ccc(Br)cc2)cc1 | -1 | 18 | 1 | 0.8 | 17
CC(C)(C#N)Nn1cnnc1 | / | 11 | / | / | /
CC(=O)C1=C(C)NC(SCc2cccc([N+](=O)[O-])c2)=C(C#N)C1c1ccco1 (stereo unspecified) | 100* | 2 | 0 | 0.2 | 84*
OCCN(CCO)c1ncnc2c1oc1ccc(Br)cc12 | -9 | 9 | 1.1 | 0.7 | 25
CN1CCN(CCCn2cnc3c(=O)oc4ccccc4c32)CC1 | -5 | 11 | 1.1 | 1.1 | -14
COc1cccc(CNc2nc3ccccc3n2CCN2CCCCC2)c1OC | / | 6 | / | / | /
CN(C)C=NC(=O)/C(C#N)=C1\CCc2ccccc2N1 | 7 | 0 | 0.9 | 1 | 4
O=Nc1ccc(NOC(=O)c2ccc(Br)cc2)cc1 | 17 | 11 | 0.8 | 0.9 | 10
O=C(C1COc2ccccc2O1)N1CCc2ccccc21 (stereo unspecified) | 92* | 11 | 0.1 | 0.7 | 34
CCOC(=O)CC(NC(=O)c1ccco1)c1ccccc1Cl (stereo unspecified) | 33 | 18 | 0.7 | 0.8 | 19
O=c1c2cc(Br)cc(Br)c2oc2nc3n(c(=O)c12)CCCS3 | 14 | 19 | 0.9 | 0.8 | 20
O=C(CSc1nnnn1C1CCCC1)Nc1cccc(NC(=O)c2ccco2)c1 | 83* | 4 | 0.2 | 0.2 | 83*
COc1ccccc1-c1n[nH]c(=S)o1 | -1 | 20 | 1 | 0.9 | 6
COc1ccc2[nH]cc(CCCN3C(=O)c4ccccc4C3=O)c2c1 | / | 17 | / | / | /
O=C(Nc1cc2c(ccc3ccccc32)oc1=O)C1CCCCC1 | -7 | 9 | 1.1 | 1.5 | -54
CCOc1ccc(-c2nnn(CCC(=O)O)n2)cc1OC | 0 | 4 | 1 | 1 | 5
CC(C)c1ccc(CN(C(=O)c2cc3ccccc3oc2=O)C2CCS(=O)(=O)C2)cc1 (stereo unspecified) | 15 | 17 | 0.8 | 0.4 | 62*
Cc1onc(-c2ccccc2Cl)c1C(=O)Nc1sc2c(c1C#N)CCC2 | 98* | 13 | 0 | 0 | 100*
Cc1cc(C)n(C(=O)CCC(=O)Nc2ccc(C)c(C)c2)n1 | 0 | 5 | 1 | 1 | 1
